Bioassay records (PubChem BioAssay)
Sampled rows, rich in hits. Any-hit rate of the full collection: about 5.9%.
GLP-1R agonist: qHTS of GLP-1 Receptor Agonists; Glucagon-like peptide 1 receptor (Homo sapiens), P43220; HEK293 GLP-1R CRE-luciferase, luminescence, 4-6 h; cells express a hypersensitive GLP-1R form; Potency, µM (highest dose often 45.6 µM), without a hit: at the top dose activation, actives largely listed as activators; 0.007% of 380,000 active; AID 624172, 2012; note: % of control where 0% means no effect
VP16 counter: VP16 counterscreen qHTS for inhibitors of ROR gamma transcriptional activity. Drosophila S2 Gal4-VP16 UAS-luciferase, luminescence, 20 h. Potency, µM (highest dose often 53.6 µM), for the others: at the highest dose activity, negative = inhibition, usual class: inhibitors. 3.5% of 310,000 active. AID 2546, 2010;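 note: Gal4-VP16 expression switched on by copper sulfate through the metallothionein promoter; % is set by controls: 0 for no effect and ±100 for the full control effect; nearly all actives have a fitted effect of over 50% in size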
RORgamma inh: qHTS for inhibitors of ROR gamma transcriptional activity; Nuclear receptor ROR-gamma (Mus musculus), P51450; 5.4% of 310,000 active; Drosophila S2 Gal4-RORgamma UAS-luciferase reporter, 20 h; AID 2551, 2010; Potency, µM (top dose mostly 53.6 µM), for inactives: at the top dose activity change, negative = inhibition, hits mostly inhibitors; note: % is set by controls: 0 for no effect and ±100 for the full control effect; nearly all actives have a fitted effect of over 60% in size
Target sequence (P51450 whole entry, looked up, the tested form may be a part): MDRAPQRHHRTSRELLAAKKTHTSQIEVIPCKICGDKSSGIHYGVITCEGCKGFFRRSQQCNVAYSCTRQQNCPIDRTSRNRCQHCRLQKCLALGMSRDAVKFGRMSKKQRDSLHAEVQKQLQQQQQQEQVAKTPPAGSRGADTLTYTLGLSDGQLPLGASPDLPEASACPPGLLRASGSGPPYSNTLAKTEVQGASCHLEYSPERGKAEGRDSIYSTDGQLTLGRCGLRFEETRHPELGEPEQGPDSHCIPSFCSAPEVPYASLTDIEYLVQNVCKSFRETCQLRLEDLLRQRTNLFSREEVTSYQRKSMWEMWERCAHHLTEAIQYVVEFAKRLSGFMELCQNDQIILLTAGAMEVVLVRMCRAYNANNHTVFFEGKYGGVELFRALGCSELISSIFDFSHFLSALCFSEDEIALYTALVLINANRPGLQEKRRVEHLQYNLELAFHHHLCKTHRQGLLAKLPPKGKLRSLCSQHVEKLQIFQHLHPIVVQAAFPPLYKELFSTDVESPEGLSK
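In this cell-based reporter format, copper sulfate (700 uM final) drives Gal4–ROR gamma fusion expression from a metallothionein promoter in Drosophila Schneider cells; compounds preincubated 1 hr, reporter read after 20 hr at ambient temperature.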
GLP1R cytotox: qHTS of GLP-1 Receptor Inverse Agonists: Cytotox Screen. AID 624418, 2012. Potency, µM (top dose mostly 38.3 µM), inactives show at the top dose activity change, negative = inhibition, actives largely listed as inhibitors. HEK293 cAMP-luciferase reporter cells, luminescence, 24 h. 0.13% of 410,000 active;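 note: loss of luciferase light is scored as toxicity; % is set by controls: 0 for no effect and ±100 for the full control effect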
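MLSMR compounds, 24 hr on cells at 37 deg C/5% CO2; luminescence after luciferase reagent (12 min RT). Inhibition counted as the undesired cytotoxic outcome.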
GLP1R inv ag: qHTS of GLP-1 Receptor Inverse Agonists (Inhibition Mode) | Glucagon-like peptide 1 receptor (Homo sapiens), P43220 | HEK293 GLP-1R CRE-luciferase, luminescence, 24 h; GLP-1R form is constitutively active | Potency, µM (series often up to 38.3 µM), without a hit: top-dose activity change, negative = inhibition, usual class: inhibitors | 1.6% of 410,000 active | AID 624417, 2012; note: % is set by controls: 0 for no effect and ±100 for the full control effect; nearly all actives have a fitted effect of over 55% in size
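Inverse agonism was detected as reduced cAMP-driven luciferase luminescence after 24 h compound treatment. The cells were HEK293 clones expressing constitutively active human GLP-1R with the reporter. Reporter-only and GPR119 cell lines served as counterscreen controls.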
* marks the source's active call; other numbers are inactive results; i = inactive; ? = inconclusive; · = no result shown; [ ] = remark or other dose. Calls come from the whole dose curve; as a rule, active = well fitted curve in the direction sought with a large enough effect; inconclusive = small, poorly fitted or top-dose-only effect, or another doubt; inactive = no such curve, though single readings can be large; an effect the other way counts as inactive or inconclusive. Potency is the fitted concentration of half-maximal effect.

SMILES	GLP-1R agonist	VP16 counter	RORgamma inh	GLP1R cytotox	GLP1R inv ag
COc1cc(OC)cc(C(=O)Nc2cc3c(cc2N2CCOCC2)n(C)c(=O)n3C)c1	·	·	·	16%	5%
Cc1nc(-c2coc3cc(OCC(=O)O)ccc3c2=O)cs1	-17%	6.3µM*	7.1µM*	4%	0%
CCc1cccc(CC)c1N(COC)C(=O)Cn1cnc2ccccc21	12%	15%	10µM*	-4%	?
Cc1ccc(-n2[nH]c(=O)c(-c3ccccn3)c2C)cc1	-4%	2.8µM*	1.3µM*	?	1µM*
COc1cnc(-c2ccccn2)nc1Oc1ccc(F)cc1F	10%	?	5.6µM*	?	?
O=C(CNC(=O)C1COc2ccccc2O1)N/N=C\c1cccc(O)c1 (stereo unspecified)	1%	4%	13%	77%	1%
S=c1[nH]cc(-c2ccccc2)n1-c1ccccc1	-2%	4µM*	3.5µM*	?	?
O=C1NC2=C(CCc3ccccc32)C(c2ccccc2)N1 (stereo unspecified)	2%	2%	-33%	0%	1%
CC1=NN(C(N)=S)C(=O)C1N=Nc1cccc(C)c1 (stereo unspecified)	7%	0%	6%	?	?
O=C(C1CC1)N1N=C(c2ccncc2)CC1(O)C(F)(F)F (stereo unspecified)	17%	-3%	-42%	-11%	4%
Nn1cnnc1N/N=C/c1cc(Br)cc(Br)c1O	-16%	13µM*	10µM*	25%	-1%
O=C(CNc1ccc2ccccc2c1)NNC1=NCCC1	-8%	4µM*	2.8µM*	-4%	6%
CCC1=C2CC[C@H]3C(=O)NC(=O)[C@H]3[C@H]2[C@@]2(C)C(=NCC(=O)OC)OC(=O)N2C1=O	·	-2%	-14%	·	·
CCCn1c2ccccc2c2cnn(CC(=O)NCCc3ccc(OCC)c(OCC)c3)c(=O)c21	·	·	·	8%	-7%
COc1ccc(C(=O)NN(C)c2nc(C(F)(F)F)nc3ccccc23)cc1	4%	?	3.2µM*	-19%	-68%
Cc1ccc(C)c(-n2c(-c3csc(C)c3)n[nH]c2=S)c1	20%	5.6µM*	3.2µM*	?	-30%
CCOc1cc(S(=O)(=O)NCCc2c(C)[nH]c3ccc(C)cc23)ccc1F	·	·	·	-2%	?
CCOCC(=O)Nc1nc2ccc(C)cc2s1	-3%	-29%	-39%	-10%	-10%
Cc1ccc(S(=O)(=O)Nc2cccc3cccnc23)cc1	-15%	1.8µM*	1.1µM*	?	?
CCCC(=O)OC(=O)CCC	·	-7%	13%	·	·
COc1c(O)c(O)c2cc(OC)c3c(OC)cc(=O)c4c5c(=O)c(OC)c(C(C)=O)c6c5c(c1CC=6C)c2c34	·	-8%	5%	·	·
O=C(/C=C/c1ccc([N+](=O)[O-])cc1)c1cccs1	0%	4%	1%	-9%	18%
Cc1cc(C)n2c(=O)c3ccc(Cl)cc3nc2c1C#N	5%	-10%	13%	35%	3%
O=C1CN(C(=O)/C=C/c2ccc(Cl)cc2Cl)CCN1	1%	4%	35%	7%	40%
O=C(NCc1nc2ccccc2[nH]1)c1c(F)cccc1F	?	·	·	2%	30%
SMILES	GLP-1R agonist	VP16 counter	RORgamma inh	GLP1R cytotox	GLP1R inv ag
COc1c(/C=N/Nc2nc(N3CCCCC3)nc(N3CCCCC3)n2)cccc1[N+](=O)[O-]	-7%	14%	0.32µM*	-34%	-2%
COc1cccc(-c2ccc3ncnc(N4CCOCC4)c3c2)c1	·	-3%	19%	·	·
O=C(NC(=S)NCc1ccccc1)c1ccccc1Br	1%	10µM*	8.9µM*	-6%	?
CC(C)(C)C(=O)Nc1nnc(-c2ccccc2)c(-c2ccccc2)n1	12%	-6%	15%	8%	?
CC(C)(C)OC(=O)NCCCCC1=CC2=CC(=O)C(C)(OC(=O)CCc3ccccc3)C(=O)C2=CO1 (stereo unspecified)	·	-4%	-2%	·	·
Cc1cccc(NC(=O)c2cnc3ccccn3c2=O)c1	-2%	?	2.5µM*	1%	5%
CC1=NN(C(=O)c2ccccc2C)C(O)(c2ccc(Cl)cc2)C1 (stereo unspecified)	3%	7.9µM*	6.3µM*	-5%	-77%
COc1ccc(C(=O)Nc2nc3n(n2)C(c2ccc(Cl)cc2)C=C(c2ccccc2)N3)cc1OC (stereo unspecified)	·	·	·	i	?
Cc1ccc(Nc2c(-c3ccc(C)cc3)nc3ccc(C)cn23)cc1	·	·	·	-9%	15%
CCOC(=O)c1ccc(N2C(=O)c3n[nH]c(-c4ccco4)c3C2c2ccc(C)cc2)cc1 (stereo unspecified)	-5%	·	·	?	?
C=CCSc1nc2ccccc2n1C(=O)/C=C/c1cc(OC)c(OC)c(OC)c1	-13%	5µM*	3.5µM*	?	0%
Cc1ccc(C)c(NC(=S)N=Nc2c(O)n(C)c3ccc(S(=O)(=O)N4CCOCC4)cc23)c1	-3%	1.1µM*	0.63µM*	?	?
O=C(c1cc2c(s1)CCCC2)N1CCN(S(=O)(=O)c2ccccc2C(F)(F)F)CC1	7%	-4%	20%	-9%	10µM*
COc1ccc(NC(=O)C(NC(=O)/C=C\c2ccc3c(c2)OCO3)c2ccccc2)cc1 (stereo unspecified)	·	·	·	-13%	?
CNS(=O)(=O)c1cn(CC(=O)Nc2cccc(OC)c2)cc1S(=O)(=O)NC	·	·	·	10%	-6%
CCCCn1c(SCC(=O)c2cc(OC)ccc2OC)nc2cc(S(N)(=O)=O)ccc21	22%	0%	12%	-8%	80%
Clc1ccc(COn2c(-c3ccccc3)nc3ccccc32)cc1	5%	?	10µM*	3%	?
O=C(O)c1ccccc1Nc1cc(Cl)c2nonc2c1[N+](=O)[O-]	-6%	·	·	?	1%
O=C1CC(N(CCc2ccccc2)C(=S)Nc2cc(Cl)ccc2Cl)C(=O)N1c1c(Cl)cccc1Cl (stereo unspecified)	-6%	-6%	-27%	-7%	4.5µM*
COc1ccc(OC)c(-n2c(-c3ccccc3)n[nH]c2=S)c1	-7%	?	10µM*	9%	0%
O=C(NCCc1ccc(Cl)cc1)Nc1ccc(F)cc1	6%	20%[10 µM]	4%	8%	?
COc1ccc(NC2=NCCCCC2)cc1	0%	-3%	6%	-3%	-10%
Cc1ccc(NC(=O)Cn2cnc3c(oc4ccccc43)c2=O)cc1Cl	·	·	·	-12%	12%
C=CCC(O)(/C=C/c1ccccc1)c1ccccc1 (stereo unspecified)	·	-4%	-9%	·	·
